Among all 5,500 compounds or so, about 2,000 (36%) were called active. Inconclusive results (about 18%) are left out. Rule as the data show it: active = normalized growth mostly below about 0.91 (no sharp cut-off); inconclusive = no clear call, values can overlap the other calls; inactive = mostly above about 0.92. Some of the results follow.
Experiment: chemical genetic growth profiling, strain panel (AID 1159580);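 also: tested at 20 µM; growth read once vehicle control cultures reached saturation at 30 °C; 1 = growth at the plate median or of vehicle wells; lower values mean less growth of the strain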
Conditions: S. cerevisiae deletion strains, growth OD
[1] = locus YAR019C, strain CDC15, active compounds read low
[2] = locus YBL105C, strain PKC1, active compounds read low
[3] = locus YBR135W, strain CKS1, active compounds read low
[4] = locus YBR136W, strain MEC1, active compounds read low
[5] = locus YBR160W, strain CDC28, active compounds read low
[6] = locus YDL017W, strain CDC7, active compounds read low
[7] = locus YDL028C, strain MPS1, active compounds read low
[8] = locus YDL101C, strain DUN1, active compounds read low
[9] = locus YDL108W, strain KIN28, active compounds read low
[10] = locus YDL132W, strain cdc53, active compounds read low
[11] = locus YDL214C, strain PRR2, active compounds read low
[12] = locus YDR052C, strain DBF4, active compounds read low
[13] = locus YDR054C, strain cdc34, active compounds read low
[14] = locus YDR226W, strain ADK1, active compounds read low
[15] = locus YDR477W, strain SNF1, active compounds read low
[16] = locus YER123W, strain YCK3, active compounds read low
[17] = locus YER133W, strain GLC7, active compounds read low
[18] = locus YFL009W, strain cdc4, active compounds read low
[19] = locus YFL029C, strain CAK1, active compounds read low
[20] = locus YFR003C, strain YPI1, active compounds read low
[21] = locus YFR019W, strain FAB1, active compounds read low
[22] = locus YFR028C, strain CDC14, active compounds read low
[23] = locus YGR040W, strain KSS1, active compounds read low
[24] = locus YGR052W, strain FMP48, active compounds read low
[25] = locus YGR092W, strain DBF2, active compounds read low
[26] = locus YHR030C, strain SLT2, active compounds read low
[27] = locus YHR079C, strain IRE1, active compounds read low
[28] = locus YHR082C, strain KSP1, active compounds read low
[29] = locus YHR205W, strain SCH9, active compounds read low
[30] = locus YIL147C, strain SLN1, active compounds read low
[31] = locus YJL095W, strain BCK1, active compounds read low
[32] = locus YJL128C, strain PBS2, active compounds read low
[33] = locus YJL157C, strain FAR1, active compounds read low
[34] = locus YJR016C, strain ILV3, active compounds read low
[35] = locus YJR066W, strain TOR1 (second series), active compounds read low
[36] = locus YJR066W, strain TOR1, active compounds read low
[37] = locus YKL048C, strain ELM1, active compounds read low
[38] = locus YKL067W, strain YNK1, active compounds read low
[39] = locus YKL101W, strain HSL1, active compounds read low
[40] = locus YKL193C, strain SDS22, active compounds read low
[41] = locus YKL203C, strain TOR2, active compounds read low
[42] = locus YLR113W, strain HOG1, active compounds read low
[43] = locus YLR133W, strain CKI1, active compounds read low
[44] = locus YLR403W, strain SFP1, active compounds read low
[45] = locus YML070W, strain DAK1, active compounds read low
[46] = locus YMR001C, strain CDC5, active compounds read low
[47] = locus YMR205C, strain PFK2 (second series), active compounds read low
[48] = locus YMR277W, strain FCP1, active compounds read low
[49] = locus YNL006W, strain LST8, active compounds read low
[50] = locus YNL020C, strain ARK1, active compounds read low
[51] = locus YNL161W, strain CBK1, active compounds read low
[52] = locus YNL183C, strain NPR1, active compounds read low
[53] = locus YNL207W, strain RIO2, active compounds read low
[54] = locus YNL222W, strain SSU72, active compounds read low
[55] = locus YNL307C, strain MCK1 (second series), active compounds read low
[56] = locus YOL078W, strain AVO1, active compounds read low
[57] = locus YOL136C, strain PFK27, active compounds read low
[58] = locus YOR061W, strain CKA2, active compounds read low
[59] = locus YOR119C, strain RIO1, active compounds read low
[60] = locus YOR231W, strain MKK1, active compounds read low
[61] = locus YOR329C, strain SCD5, active compounds read low
[62] = locus YPL031C, strain PHO85, active compounds read low
[63] = locus YPL153C, strain RAD53, active compounds read low
[64] = locus YPL204W, strain HRR25, active compounds read low
[65] = locus YPL209C, strain IPL1, active compounds read low
[66] = locus YPL256C, strain CLN2, active compounds read low
[67] = locus YPR025C, strain CCL1, active compounds read low
[68] = locus YPR106W, strain ISR1, active compounds read low
[69] = locus YPR111W, strain DBF20, active compounds read low
[70] = strain NNK1, active compounds read low
[71] = strain TSCII, active compounds read low

Measured: normalized growth

O=C(c1ccc(Cl)cc1)N(Cc1ccccc1)Cc1cccnc1
inactive: [1] 0.994 | [2] 0.985 | [3] 0.989 | [4] 0.979 | [5] 0.986 | [6] 0.981 | [7] 0.989 | [8] 0.987 | [9] 0.98 | [10] 0.993 | [11] 0.866 | [12] 0.985 | [13] 0.987 | [14] 0.987 | [15] 0.886 | [16] 0.748 | [17] 0.868 | [18] 0.994 | [19] 0.996 | [20] 0.983 | [21] 0.801 | [22] 0.992 | [23] 0.874 | [24] 0.869 | [25] 0.865 | [26] 0.976 | [27] 0.96 | [28] 0.896 | [29] 0.918 | [30] 0.977 | [31] 0.862 | [32] 0.956 | [33] 0.845 | [34] 0.99 | [35] 0.853 | [36] 0.89 | [37] 0.965 | [38] 0.885 | [39] 0.905 | [40] 0.987 | [41] 0.944 | [42] 0.884 | [43] 0.905 | [44] 0.864 | [45] 0.859 | [46] 0.991 | [47] 0.885 | [48] 0.989 | [49] 1.01 | [50] 0.885 | [51] 0.994 | [52] 0.909 | [53] 0.986 | [54] 0.989 | [55] 0.885 | [56] 0.994 | [57] 0.877 | [58] 0.828 | [59] 0.915 | [60] 0.912 | [61] 0.991 | [62] 0.877 | [63] 0.851 | [64] 0.885 | [65] 0.988 | [66] 0.966 | [67] 0.984 | [68] 0.995 | [69] 0.998 | [70] 0.991 | [71] 0.995

Cc1nc(-c2ccccn2)nc(SCc2ccccc2)c1Cl
active: [26] 0.843 | [42] 0.802
inactive: [1] 0.946 | [2] 0.945 | [3] 0.941 | [4] 0.94 | [5] 0.954 | [6] 0.949 | [7] 0.939 | [8] 0.942 | [9] 0.94 | [10] 0.93 | [11] 0.844 | [12] 0.94 | [13] 0.922 | [14] 0.942 | [15] 0.849 | [16] 0.747 | [17] 0.826 | [18] 0.935 | [19] 0.935 | [20] 0.943 | [21] 0.887 | [22] 0.94 | [23] 0.829 | [24] 0.853 | [25] 0.705 | [27] 0.766 | [28] 0.849 | [29] 0.86 | [30] 0.935 | [31] 0.862 | [32] 0.927 | [33] 0.798 | [34] 0.936 | [35] 0.786 | [36] 0.792 | [37] 0.96 | [38] 0.849 | [39] 0.875 | [40] 0.937 | [41] 0.869 | [43] 0.876 | [44] 0.772 | [45] 0.816 | [46] 0.942 | [47] 0.864 | [48] 0.941 | [49] 0.94 | [50] 0.827 | [51] 0.942 | [52] 0.826 | [53] 0.921 | [54] 0.943 | [55] 0.807 | [56] 0.938 | [57] 0.834 | [58] 0.815 | [59] 0.843 | [60] 0.819 | [61] 0.946 | [62] 0.791 | [63] 0.793 | [64] 0.834 | [65] 0.952 | [66] 0.934 | [67] 0.942 | [68] 0.95 | [69] 0.955 | [70] 0.945 | [71] 0.933

Cc1nc(-c2ccccn2)nc(N(C)Cc2ccccc2)c1Cl
inactive: [1] 0.951 | [2] 0.961 | [3] 0.967 | [4] 0.955 | [5] 0.968 | [6] 0.962 | [7] 0.956 | [8] 0.962 | [9] 0.951 | [10] 0.961 | [11] 0.997 | [12] 0.965 | [13] 0.948 | [14] 0.956 | [15] 0.971 | [16] 0.93 | [17] 0.975 | [18] 0.953 | [19] 0.94 | [20] 0.963 | [21] 1 | [22] 0.976 | [23] 0.964 | [24] 1.04 | [25] 0.863 | [26] 0.932 | [27] 0.95 | [28] 0.998 | [29] 0.954 | [30] 0.952 | [31] 0.966 | [32] 0.973 | [33] 0.972 | [34] 0.969 | [35] 0.958 | [36] 0.952 | [37] 0.982 | [38] 0.97 | [39] 0.945 | [40] 0.96 | [41] 1.01 | [42] 1 | [43] 0.968 | [44] 0.959 | [45] 0.966 | [46] 0.956 | [47] 0.981 | [48] 0.964 | [49] 0.975 | [50] 0.973 | [51] 0.964 | [52] 1 | [53] 0.959 | [54] 0.96 | [55] 0.922 | [56] 0.96 | [57] 0.963 | [58] 0.941 | [59] 0.991 | [60] 0.994 | [61] 0.955 | [62] 0.952 | [63] 0.943 | [64] 0.938 | [65] 0.958 | [66] 0.985 | [67] 0.963 | [68] 0.974 | [69] 0.976 | [70] 0.979 | [71] 0.953

— PubChem BioAssay AID1159580 (chemical genetic matrix, 2015)
